In the supplement of paper PMC7393113:
“And” between values parts separate entries of the source, which are not always exact repeats. Equal entries are not always repeated. Structures can show the parent of a compound that is named as a salt. ± gives the standard deviation of the averaged measurements.

Test system: iBMDM (immortalised mouse bone-marrow-derived macrophages), LPS-stimulated
Assay: mitochondrial superoxide (MitoSOX fluorescence) fold increase over unstimulated control; higher = more LPS-induced mitochondrial ROS (less inhibition)
Details: inhibitor concentration: 500 nM, LPS: 100 ng/ml
Summary of the method: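 Immortalised mouse bone-marrow-derived macrophages in black 96-well plates were kept in phenol-red-free 1% FCS/DMEM for 20 h, pretreated 30 min with kinase inhibitors (500 nM), loaded with 1 μM MitoSox for 10 min and then given LPS (100 ng/ml). Fluorescence at excitation/emission 510/580 nm was read on a ClarioStar plate reader every 60 min for 4 h, with wells in triplicate. Mitochondrial superoxide is given as fold induction over untreated macrophages, averaged across replicates.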

Row | Compound | mitochondrial superoxide (time after LPS: 1 h) | mitochondrial superoxide (time after LPS: 2 h) | mitochondrial superoxide (time after LPS: 4 h)
1 | COc1c(C)c(C(=O)c2ccc(N)c(C(=O)O)c2)n2ccccc12 | 1.19 ± 0.076 | 1.26 ± 0.036 | 1.32 ± 0.062
2 | CO[C@@H](C(=O)N1Cc2[nH]nc(NC(=O)c3ccc(N4CCN(C)CC4)cc3)c2C1)c1ccccc1 | 1.3 ± 0.035 | 1.38 ± 0.029 | 1.48 ± 0.038
3 | COc1cc(N2CCC(N3CCN(C)CC3)CC2)ccc1Nc1ncc(Cl)c(Nc2ccccc2S(=O)(=O)C(C)C)n1 | 1.24 ± 0.068 | 1.3 ± 0.019 | 1.47 ± 0.04
4 | C=CC(=O)Nc1ccc2ncnc(Nc3ccc(OCc4cccc(F)c4)c(Cl)c3)c2c1 | 1.18 ± 0.017 | 1.204 ± 0.0092 | 1.42 ± 0.13
5 | CCCCCCCCCCCCc1ccc(S(=O)(=O)Nc2nncs2)cc1 | 1.21 ± 0.041 | 1.2 ± 0.016 | 1.2 ± 0.038
6 | CCN(CC)CCCC(C)Nc1nc(C)cc(Nc2ccc3nc(C)cc(N)c3c2)n1 (stereo not drawn) | 1.35 ± 0.041 | 1.53 ± 0.051 | 1.65 ± 0.15
7 | CN(c1ncccc1CNc1nc(Nc2ccc3c(c2)CC(=O)N3)ncc1C(F)(F)F)S(C)(=O)=O | 1.27 and 1.06 | 1.34 and 1.11 | 1.63 and 1.11
8 | Nc1nc(Nc2ccc(S(N)(=O)=O)cc2)nn1C(=O)c1c(F)cccc1F | 1.15 ± 0.04 | 1.13 ± 0.027 | 1.11 ± 0.021
9 | Nc1nc(N)c(N=O)c(OCC2CCCCC2)n1 | 1.17 ± 0.03 | 1.25 ± 0.017 | 1.37 ± 0.074
10 | CC(C)c1cnn2c(NCc3ccccc3)cc(NCCCCCCN)nc12 | 1.16 ± 0.054 | 1.25 ± 0.025 | 1.47 ± 0.059
11 | Nc1ncnc2c1c(-c1cnc3[nH]ccc3c1)nn2C1CCCC1 | 1.34 ± 0.077 | 1.41 ± 0.079 | 1.57 ± 0.058
12 | COc1cc(N2CCC(N(C)C)CC2)ccc1Nc1ncc(Cl)c(Nc2ccccc2P(C)(C)=O)n1 | 1.15 ± 0.031 | 1.27 ± 0.11 | 1.33 ± 0.076
13 | Cc1nc(NC(=O)N2CCC[C@H]2C(N)=O)sc1-c1csc(C(C)(C)C)n1 | 1.31 ± 0.053 | 1.43 ± 0.015 | 1.64 ± 0.053
14 | CCCCCCCCc1ccc(CCC(N)(CO)CO)cc1 [Fingolimod (FTY720) HCl] | 1.15 ± 0.043 | 1.19 ± 0.071 | 1.31 ± 0.038
15 | COc1ncc(-c2ccc3nccc(-c4ccnnc4)c3c2)cc1NS(=O)(=O)c1ccc(F)cc1F | 1.28 ± 0.049 | 1.42 ± 0.033 | 1.52 ± 0.077
16 | COc1ccc(-c2ccc3c(N4CCOCC4)nc(N4C[C@@H](C)O[C@@H](C)C4)nc3n2)cc1CO | 1.29 ± 0.041 | 1.24 ± 0.037 | 1.32 ± 0.068
17 | Cn1c(=O)c(F)c(Nc2ccc(I)cc2F)c2c(=O)n(C[C@@H](O)CO)cnc21 | 1.36 ± 0.021 | 1.39 ± 0.028 | 1.51 ± 0.055
18 | O=c1sn(-c2cccc3ccccc23)c(=O)n1Cc1ccccc1 [Tideglusib] | 1.14 ± 0.068 | 1.17 ± 0.049 | 1.29 ± 0.062
19 | COc1cc2ncnc(Nc3ccc(F)c(Cl)c3)c2cc1OCCCN1CCOCC1 [Gefitinib (ZD1839)] | 1.6 ± 0.048 | 1.71 ± 0.044 | 1.77 ± 0.025
20 | Cc1ccc(NC(=O)c2cccc(C(C)(C)C#N)c2)cc1Nc1ccc2ncn(C)c(=O)c2c1 | 1.07 ± 0.05 | 1.14 ± 0.084 | 1.349 ± 0.011
21 | CNCc1ccc(-c2cc(-c3nc(-c4ccc(S(=O)(=O)C(C)C)cc4)cnc3N)on2)cc1 | 1.12 ± 0.068 | 1.24 ± 0.057 | 1.26 ± 0.018
22 | CO[C@H]1C[C@@H]2CC[C@@H](C)[C@@](O)(O2)C(=O)C(=O)N2CCCC[C@H]2C(=O)O[C@H]([C@H](C)C[C@@H]2CC[C@@H](OC(=O)C(C)(CO)CO)[C@H](OC)C2)CC(=O)[C@H](C)/C=C(\C)[C@@H](O)[C@@H](OC)C(=O)[C@H](C)C[C@H](C)/C=C/C=C/C=C/1C | 1.55 ± 0.051 | 1.65 ± 0.098 | 1.75 ± 0.089
23 | FC(F)(F)c1ccc(/C=C/c2nc(COc3ccc(CCCCn4ccnn4)cc3)co2)cc1 [Mubritinib (TAK 165)] | 1.06 ± 0.033 | 1.17 ± 0.075 | 1.296 ± 0.0099
24 | C[C@@H]1COCCN1c1cc(C2(S(C)(=O)=O)CC2)nc(-c2cccc3[nH]ccc23)n1 | 1.19 ± 0.055 | 1.244 ± 0.0093 | 1.34 ± 0.052
25 | Cc1ccc(C(=O)Nc2ccc(CN3CCN(C)CC3)c(C(F)(F)F)c2)cc1C#Cc1cnc2cccnn12 | 1.08 ± 0.068 | 1.13 ± 0.014 | 1.23 ± 0.048
26 | Cc1csc(-c2nnc(Nc3ccc(Oc4ncccc4-c4ccnc(N)n4)cc3)c3ccccc23)c1 | 1.35 ± 0.042 | 1.5 ± 0.038 | 1.67 ± 0.046
